Screening data: PubChem BioAssay, National Center for Advancing Translational Sciences (NCATS)
Sampled rows, rich in hits. Any-hit rate of the full collection: about 7.2%.
TSHR agonist = activates the human thyroid stimulating hormone receptor | HEK293-CNG-TSHR cells (CNG channel as cAMP sensor), membrane potential dye, cAMP | Potency, µM (doses to about 57.1 µM), for the others: at the top dose activation, usual class: activators | AID 926 | P16473 | actives 0.48% (n = 73,000); active means well fitted activation curve with a large enough effect in the main read-out, with a control signal flat, not every such curve was filed as active; inconclusive means small, poorly fitted or top-dose-only effect, or a change in a side signal; inactive means no such curve, though single readings can be large or run the other way; % of control where 0% means no effect;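 further: the control signal comes from parental cells without the receptor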
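HEK 293 cells stably expressing TSHR and a modified CNG channel, with CNG-only parental cells as counterscreen, were preloaded 60 min at room temperature with membrane potential dye containing 100 uM RO 20-1724. Compound exposure was 30 min, and depolarization was read as fluorescence at 590 nm.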
PK Bst = alters activity of Bacillus stearothermophilus pyruvate kinase; purified pyruvate kinase, luminescence ATP production; ribose 5-phosphate activator present at AC10; AID 361; actives 1.2% (n = 51,000); Potency, µM; in the data active means potency below about 11 µM; inconclusive means mostly about 12 µM to 25 µM;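 the screen sought inhibitors and activators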;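 further: scaled between full activation by ribose 5 phosphate and full inhibition by luteolin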
ERK AVP inh = vasopressin-driven ERK pathway inhibition; actives 0.99% (n = 72,000); Potency, µM (titrated, usually from 57.5 µM), for the others: at the highest dose activity, negative = inhibition, hits mostly inhibitors; HEK293-V1b, vasopressin-stimulated pERK AlphaScreen; further: on the % scale 0 is the no-effect control and ±100 the full control effect; nearly all actives have a fitted effect of over 55% in size
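Phosphorylated ERK1/2 detected via AlphaScreen bead proximity in lysates of V1b-expressing HEK293 cells given 25 nM vasopressin for 5 min after 30 min compound exposure (37 °C). AC50 from Hill equation; basal DMSO 0%, vasopressin 100%.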
Tau filament bind = tau filament binding; Potency, µM (top dose mostly 57.1 µM), for the others: top-dose activity change, negative = inhibition; P10636; recombinant tau filaments, thioflavin S fluorescence, 15 h; filaments grown with octadecylsulfate alongside compound; actives 2% (n = 71,000);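 further: on the % scale 0 is the no-effect control and ±100 the full control effect; actives lower thioflavin S fluorescence by blocking filaments or displacing dye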
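Quantitative HTS: thioflavine S signal from ODS-induced tau filaments, excited at 450 nm, emission 510 nm. Conditions: 1 uM tau, 30 uM ODS, 15 h at 37 C, pH 7.4.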
HEK293 cAMP ctrl = raises cAMP in parental HEK293 cells, TSHR agonist counter-screen. AID 938. actives 2.5% (n = 73,000). Potency, µM (titrated, usually from 57.1 µM), for the others: at the highest dose activation, actives largely listed as activators. parental HEK293 CNG cAMP sensor, membrane potential fluorescence; further: % of control where 0% means no effect; nearly all actives have a fitted effect of over 55% in size
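Counterscreen for endogenous-receptor signalling: CNG-channel HEK 293 cells report cAMP rise by membrane depolarization. After 60 min dye equilibration with 100 uM RO 20-1724, compounds incubated 30 min before bottom-read fluorescence at 590 nm.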
FLuc inh = blocks Photinus pyralis firefly luciferase activity; AID 411; purified firefly luciferase, luminescence, 8 min; actives 2.2% (n = 72,000); Potency, µM (top dose mostly 57.1 µM), for the others: top-dose activity change, negative = inhibition, hits mostly inhibitors; P08659; further: on the % scale 0 is the no-effect control and ±100 the full control effect; nearly all actives have a fitted effect of over 40% in size
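Here, luciferase activity is measured as luminescence following an 8 min room-temperature reaction at 10 uM ATP, pH 7.2. Every library sample is titrated.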
The depositor's hits bear a star; u = inconclusive; x = no result shown; ! = a repeat was not active; [ ] = dose if it differs, or a comment. Unless noted, the call rests on the fitted dose curve; in most records, active means well fitted curve in the direction sought with a large enough effect; inconclusive means small, poorly fitted or top-dose-only effect, or another doubt; inactive means no such curve, though single readings can be large; an effect the other way counts as inactive or inconclusive. Potency means the concentration at half of the fitted maximal effect.

SMILES	TSHR agonist	PK Bst	ERK AVP inh	Tau filament bind	HEK293 cAMP ctrl	FLuc inh
COc1cccc(-c2nn(-c3ccccc3)cc2CO)c1	-47.4%	x	u	-16.4%	-17.7%	-26.5%
Clc1ccccc1-c1nccc(NCc2cccs2)n1	u	x	15.8µM*	0.0%	u	-1.0%[2.29 µM]
Cn1c(=O)c2c(nc(/C=C\c3cccc(Cl)c3)n2C)n(C)c1=O	6.0%	x	-5.8%	-0.8%	-4.4%	2.0%
COC(=O)c1cc2c(=O)n3ccccc3nc2n(C(C)C)c1=N	11.2%	>57	-6.8%	24.4%	5.3%	3.8%
C=CCOC(=O)C(C(C)=O)C(NC(=O)OC)c1ccc(Cl)cc1 (stereo not given)	x	x	-0.9%[11.5 µM]	x	12.9%[11.4 µM]	x
COc1ccc(N2CCN(c3nc(NCCc4ccc(OC)c(OC)c4)nc(OC)n3)CC2)cc1	u	x	15.8µM*	-7.5%	u	-7.6%
C[C@H](CCC(=O)O)[C@H]1CC[C@H]2[C@H]3C(C[C@H](O)[C@]12C)[C@@]1(C)CC[C@@H](O)C[C@H]1C[C@H]3O (stereo not given in full)	x	x	17.8%	x	x	x
CCC(C)n1cnc2c(c1=O)c1nc3ccccc3nc1n2Cc1ccc2c(c1)OCO2 (stereo not given)	-19.1%	>57	0.6%	3.16µM*	-5.6%	-4.5%
Cc1ccc(-c2csc3nnc(SCC(=O)N4CCN(Cc5ccccc5)CC4)n23)cc1	11.1%	>57	15.3%	20µM*	22.9%	1.5%
Cc1occc1-c1nc(-c2ccncc2)no1	x	x	-4.3%	3.1%	7.5%	-2.9%
Cc1cc(C)n2nc(C(=O)Nc3ccc4c(c3)OCO4)nc2n1	-3.3%	x	-9.9%	31.6µM*	1.0%	u
Cn1cc(Cl)c(C(=O)N(Cc2ccccc2)c2ccccn2)n1	7.6%	x	-17.2%	1.5%	6.7%	-1.3%
CCCCc1ccc(-c2nc(N)n[nH]2)cc1	u	x	-10.1%	7.8%	u	7.94µM*
CC(CCC(=O)O)C1CCC2C3CC[C@H]4CC(O)CC[C@@]4(C)C3CC(O)[C@]12C (stereo not given in full)	x	x	2.2%	x	x	x
c1ccc(CN2CCN(CCCNc3ccc4nnc(-c5ccccc5)n4n3)CC2)cc1	-26.8%	x	39.8µM*	82.5%	8.1%	-0.7%
O=c1c(O)c(-c2ccc(O)c(O)c2)oc2cc(O)ccc12	8.9%	x	12.6µM*!	u	-7.3%	-1.9%[11.4 µM]
N#C/C(C(N)=O)=c1/ccc2c(c1)N1C3=C(CCCC3)CC3CCCCC31N=2 (stereo not given)	u	x	u	5.01µM*	-105.6%	15.8µM*
Cc1ccccc1OCc1nc2ccccc2c(=O)n1/N=C/c1ccco1	u	>57	20.1%	8.9%	15.8µM*	-20.5%
CCCN(CCC)S(=O)(=O)c1cccc(C(=O)Nc2ccc3c(c2)OCO3)c1	u	>57	14.3%	2.4%	15.8µM*	-2.2%
CC(C)CNS(=O)(=O)c1ccc(CCC(=O)N2CCN(Cc3ccc4c(c3)OCO4)CC2)cc1	1.1%	2.83*	-4.7%	40.1%	0.8%	2.0%
COc1cccc2sc(N)nc12	2.0%	x	4.7%	0.4%	23.4%	x
CCOc1ccccc1N1CCN(S(=O)(=O)CC)CC1	5.0%	x	-14.7%	-23.2%	-0.7%	-2.1%
COc1ccc(CNc2ncnc3ccc(-c4ccc5c(c4)OCO5)cc23)c(OC)c1	u	x	u	79.8%	u	0.1%[2.29 µM]
CCNc1ncc2nc(-c3ccc(Cl)cc3)c(=O)n(C[C@H]3CCCO3)c2n1	4.2%	x	u	2.0%	5.7%	1.2%[11.4 µM]
CCO[P@]1(=O)OC[C@@H]2O[C@H](n3cnc4c(N)ncnc43)[C@H](O)[C@@H]2O1	0.0%[11.4 µM]	x	-17.0%[11.5 µM]	-0.8%[11.4 µM]	11.4%[11.4 µM]	1.2%[11.4 µM]
COc1cc(OC)cc(C(=O)Nc2ccc(-n3cnnn3)c(C)c2)c1	-5.3%[11.4 µM]	>57	-2.3%	11.9%	10.0%	-22.4%
O=C(O)C/C(=C\c1ccco1)C(=O)O	u	x	-9.9%[11.5 µM]	6.6%[11.4 µM]	u	2.0%[11.4 µM]
